{"source": "PubChem BioAssay (NCI)", "note": "Compounds without any hit were thinned out: in the full panel of roughly 83,000, 20% have a hit.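 Activity criterion: percent growth below 10, measured after cells in 96-well plates were exposed to a single compound concentration for 48 hours.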 Calls of active or inactive are those of the source.", "data": [{"system": "T-47D breast", "experiment": "NCI-60 one-dose screen, 48 h (100 = growth as untreated, 0 = no growth, -100 = all killed)", "details": "10 µM unless noted", "values": [{"smiles": "CCOc1ccc(/C=N/NC(=O)c2cccc3ccccc23)cc1OCC", "growth": "86.1% (inactive)"}, {"smiles": "CCN(CC)C(=O)C1(C)CCCC2(C)c3cc(OC(C)=O)ccc3CCC12", "note": "(centres undefined)", "growth": "71.7% (inactive)"}, {"smiles": "COc1ccc(-c2nc(SCC(C)C)nc(Nc3ccc(C(=O)O)cc3)c2C#N)cc1", "growth": "87.3% (inactive)"}, {"smiles": "O=C(/C=C/c1cccc(O)c1)c1cccc(-n2cc(-c3ccc(Cl)cc3)[nH]c2=O)c1", "growth": "-0.126% (active)"}, {"smiles": "CC(O)c1cc[cH-]c1.[Fe+2].c1cc[cH-]c1", "note": "(centres undefined)", "growth": "101% (inactive)"}, {"smiles": "CC1(C)C(O)NC(Cl)=C(C#N)C1(C#N)C#N", "note": "(centres undefined)", "growth": "106% (inactive)"}, {"smiles": "COC(=O)C(C)[C@H]1CC[C@@H]2[C@]1(C)CC=C1[C@]23C=C[C@]2(C[C@@H](OC(C)=O)CC[C@]12C)C(C(=O)OC)C3C(=O)OC", "note": "(some centres undefined)", "growth": "78.2% (inactive)"}, {"smiles": "CC(C)C(=O)c1ccc(Cl)s1", "growth": "90.4% (inactive)"}, {"smiles": "CC1=C(C)C(=O)C(C(C)C2=C(C)C(=O)C(C)=C(C)C2=O)=C(C)C1=O", "growth": "91.6% (inactive)"}, {"smiles": "Cc1ccc2c(O)c(O)cc(NC(C)CCCN)c2n1", "note": "(centres undefined)", "growth": "63.3% (inactive)"}, {"smiles": "O=S(=O)(Cc1cccc2c(CS(=O)(=O)c3ccc(Cl)cc3)cccc12)c1ccc(Cl)cc1", "growth": "100% (inactive)"}, {"smiles": "C=CN(C)S(C)(=O)=O", "growth": "16.8% (inactive)"}, {"smiles": "CCCCCCCCCCCCCCCCC(=O)O.CCCCCCCCCCCCCCCCCC(=O)O.CCCCCCCCCCCCCCCCCC(=O)O.CCCCCCCCCCCCCCCCCC(=O)O.CCCCCCCCCCCCCCCCCC(=O)O.CO[CH-]OC12COC1CC(O)C1(C)C(O)C(OC(C)O)C3=C(C)C(OC(=O)C(O)C([NH-])c4ccccc4)CC(O)(C(OC(=O)c4ccccc4)C21)C3(C)C.[Cu+].[Zn].[Zn].[Zn].[Zn].[Zn]", "note": "(centres undefined)", "growth": "45.9% (inactive)"}, {"smiles": "COc1ccccc1Cn1cc2c(c1)-c1oncc1CC2", "growth": "52% (inactive)"}, {"smiles": "CC(=O)OCC(=O)[C@@]1(O)[C@H](C)C[C@H]2[C@@H]3C=C(C)C4=Cc5c(cnn5-c5ccc(F)cc5)C[C@]4(C)[C@H]3[C@@H](O)C[C@@]21C", "growth": "42.9% (inactive)"}, {"smiles": "O=C(/C=C\\c1ccccc1Cl)c1ccccc1", "growth": "91.6% (inactive)"}, {"smiles": "CCOC(=O)C(C)C(C)(O)c1ccccc1", "note": "(centres undefined)", "growth": "97.3% (inactive)"}, {"smiles": "CCCCCCCCCCCCCCCCCC1=NCCN1CS(=O)(=O)O", "growth": "57.4% (inactive)"}, {"smiles": "CCCCCCCCCCCC(=O)OC(C)C(=O)Nc1ccccc1", "note": "(centres undefined)", "growth": "87.9% (inactive)"}, {"smiles": "CCCCCCCCCCC1OC(C)CC(C)O1", "note": "(centres undefined)", "growth": "88.7% (inactive)"}, {"smiles": "COc1cc(OC)c(/C=C/c2ccc3ccccc3[n+]2C)c(OC)c1", "growth": "9.72% (active)"}, {"smiles": "CCOC(=O)c1cc(C(=O)c2ccc(Br)cc2)n2cc(C)cc(C)c12", "growth": "80.3% (inactive)"}, {"smiles": "Cc1ccc(OCCn2ccc(=O)n(CCOc3ccc(Cl)cc3C(=O)c3cc(C)cc(C)c3)c2=O)cc1", "growth": "39.5% (inactive)"}, {"smiles": "O=C1C(Cl)=C(SC2=NCCN2)C(=O)c2ccccc21", "growth": "49.7% (inactive)"}]}]}
